The results in this text go back to PubChem BioAssay (EPA / NIEHS).

Values joined by “and” are separate entries in the source; they are usually repeats but may differ in a detail not shown here. Equal values may be shown once. A structure can be active in one record and inactive in another. Active and inactive are the calls of the source. The calls were made as follows: active = hit-call score of the fitted dose curve at least 0.9, where 1 is the maximum; inactive = score below 0.9.

Assay [1] is described as follows: BSK_hDFCGF_Proliferation: Cell Proliferation Assessment in the BioMAP Diversity Plus: hDFCGF Assay (AID 2283059).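 Also: curves fitted for both rise and fall of signal versus DMSO baseline.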 Particulars: primary human foreskin fibroblasts. The procedure, abridged:
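Steps: dose primary human dermal fibroblasts (foreskin); […] fix in 10% TCA; stain with 0.1% SRB; read 560 nm; fit gain or loss of signal against DMSO.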

Read-out in assay [2]: Macrophage colony-stimulating factor (MCSF), CSF1 (gene 1435)
The assay is described as follows: BSK_hDFCGF_MCSF: BioMAP Diversity Plus: hDFCGF Assay for Macrophage colony-stimulating factor (MCSF) Biomarker Activity (AID 2283060). Particulars: primary human foreskin fibroblasts; actives raise or lower the signal. The procedure, abridged: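 ELISA read-out of M-CSF in human dermal foreskin fibroblast cultures, 24 h after chemical dosing; gain or loss of signal fitted bidirectionally relative to DMSO baseline.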

Assay [3] in a line: BSK_hDFCGF_SRB: Viability Assessment in the BioMAP Diversity Plus: hDFCGF Assay (AID 2283061).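 Also: cells exposed to compound for 24 h before the read.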 Particulars: primary human foreskin fibroblasts. The method, boiled down: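 Primary human foreskin fibroblasts; 24 h post-dose; fixed 10% TCA, stained 0.1% SRB, A560 read; total protein as overt cytotoxicity measure; curves fit bidirectionally vs DMSO control.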
Read-out in assay [4]: TIMP metallopeptidase inhibitor 1 (TIMP1), TIMP1 (gene 7076)
Kind of assay: BSK_hDFCGF_TIMP1: BioMAP Diversity Plus: hDFCGF Assay for TIMP metallopeptidase inhibitor 1 (TIMP1) Biomarker Activity (AID 2283062). Particulars: primary human foreskin fibroblasts; actives raise or lower the signal. The method, boiled down:
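ELISA readout of TIMP-1 from human dermal foreskin fibroblast cultures 24 h post-dosing. Curves were fitted in both directions against DMSO baseline, with SRB total-protein staining in parallel cultures as a cytotoxicity check.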

Read-out in assay [5]: Monokine induced gamma interferon (MIG), CXCL9 (gene 4283)
Kind of assay: BSK_hDFCGF_MIG: BioMAP Diversity Plus: hDFCGF Assay for Monokine induced gamma interferon (MIG) Biomarker Activity (AID 2283063). To be noted: primary human foreskin fibroblasts; actives raise or lower the signal. The procedure, abridged: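 Fibroblasts (human foreskin, primary) dosed, 24 h, MIG by ELISA; fit bidirectional vs DMSO.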

Read-out in assay [6]: Matrix Metallopeptidase 1 (MMP1), MMP1 (gene 4312)
Kind of assay: BSK_hDFCGF_MMP1: BioMAP Diversity Plus: hDFCGF Assay for Matrix Metallopeptidase 1 (MMP1) Biomarker Activity (AID 2283064). To be noted: primary human foreskin fibroblasts; actives raise or lower the signal. The method, boiled down: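 Primary human foreskin fibroblasts in the hDFCGF system were dosed with test chemical, and MMP1 was measured by ELISA 24 h later. Values come from bidirectional curve fitting against the DMSO baseline.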

Read-out in assay [7]: Vascular cell adhesion molecule 1 (VCAM1), VCAM1 (gene 7412)
The assay is described as follows: BSK_hDFCGF_VCAM1: BioMAP Diversity Plus: hDFCGF Assay for Vascular cell adhesion molecule 1 (VCAM1) Biomarker Activity (AID 2283065).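 As to AC50: VCAM-1 protein level quantified by ELISA after 24 h chemical exposure.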 To be noted: primary human foreskin fibroblasts; actives raise or lower the signal. The method, boiled down:
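ELISA read-out of VCAM-1 on human skin fibroblasts, 24 h post-dose; gain or loss of signal fitted bidirectionally against DMSO baseline.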

Read-out in assay [8]: Plasminogen activator inhibitor-1 (PAI1), SERPINE1 (gene 5054)
Kind of assay: BSK_hDFCGF_PAI1: BioMAP Diversity Plus: hDFCGF Assay for Plasminogen activator inhibitor-1 (PAI1) Biomarker Activity (AID 2283066). To be noted: primary human foreskin fibroblasts; actives raise or lower the signal. The procedure, abridged: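 Primary dermal fibroblasts (human foreskin), hDFCGF system; compound 24 h; PAI-1 by ELISA; bidirectional fit vs DMSO control.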

Read-out in assay [9]: Intercellular Adhesion Molecule 1 (ICAM1), ICAM1 (gene 3383)
Kind of assay: BSK_KF3CT_ICAM1: BioMAP Diversity Plus: KF3CT Assay for Intercellular Adhesion Molecule 1 (ICAM1) Biomarker Activity (AID 2283067). Particulars: primary human keratinocytes with fibroblasts; actives raise or lower the signal. The procedure, abridged:
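ELISA readout of ICAM-1; KF3CT human skin co-culture (keratinocytes + foreskin fibroblasts), 24 h post-dose; gain/loss fit vs DMSO baseline.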

Read-out in assay [10]: Interferon-gamma inducible Protein 10 (IP10), CXCL10 (gene 3627)
The assay is described as follows: BSK_KF3CT_IP10: BioMAP Diversity Plus: KF3CT Assay for Interferon-gamma inducible Protein 10 (IP10) Biomarker Activity (AID 2283068). To be noted: primary human keratinocytes with fibroblasts; actives raise or lower the signal. The method, boiled down: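 KF3CT co-culture (keratinocytes + foreskin fibroblasts), 24 h compound, IP-10 by ELISA; bidirectional fit vs DMSO baseline.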

Usually AC50 stands for the concentration giving half of the maximal activity seen.

Consider `O=C(O)COc1nc(Cl)c(Cl)cc1Cl`, for which the result in [1], in assay [2], in assay [3], in [4], in assay [5] and in assay [6] was inactive. Besides, the result in assay [7], in assay [8], in assay [9] and in assay [10] was inactive.

Take `N#Cc1nn(-c2c(Cl)cc(C(F)(F)F)cc2Cl)c(N)c1S(=O)C(F)(F)F` (stereo unspecified): the outcome in assay [1], in assay [2], in assay [3], in assay [4], in [5] and in assay [6] was inactive. For the same compound, the result in assay [7], in assay [8] and in [9] was inactive. In assay [10], the AC50 was 29.1 µM (active).

As to `CCNc1nc(Cl)nc(NCC)n1`, the outcome in assay [1], in assay [2], in [3], in [4], in assay [5] and in assay [6] was inactive. Also, the result in assay [7], in assay [8], in assay [9] and in assay [10] was inactive.

For `CCCCNC(=O)n1c(NC(=O)OC)nc2ccccc21`, the AC50 was 15 µM (active) in [1] and 11.3 µM (active) in assay [6]. Besides, the outcome in assay [2], in [3], in [4], in [5], in assay [7] and in assay [8] was inactive. Moreover, the outcome in [9] and in assay [10] was inactive.

Regarding `CNC(=S)S`, the values for the AC50 in assay [1], in assay [6] and in assay [10] were 20 µM (active), 7.89 µM (active) and 20.7 µM (active), respectively. For the same compound, the result in assay [2], in assay [3], in [4], in assay [5], in assay [7] and in assay [8] was inactive. Also, the result in assay [9] was inactive.

Take `CCc1nn(C)c(C(=O)NCc2ccc(C(C)(C)C)cc2)c1Cl`: the AC50 was 20 µM (active) in [1]; 23.9 µM (active) in assay [2]; 27.5 µM (active) in assay [3]; 32.1 µM (active) in assay [4]; 33.7 µM (active) in assay [5]; 32.2 µM (active) in assay [6]. The AC50 is 20 µM (active) in assay [7], 15.5 µM (active) in assay [8], 32.9 µM (active) in assay [9] and 18.7 µM (active) in assay [10].

Turning to `C=CC1(C)OC(=O)N(c2cc(Cl)cc(Cl)c2)C1=O` (stereo unspecified), the outcome in [1], in [2], in assay [3], in [4], in [5] and in assay [6] was inactive. Further, the result in assay [7], in assay [8], in assay [9] and in [10] was inactive.

As for `CCCC1COC(Cn2cncn2)(c2ccc(Cl)cc2Cl)O1` (stereo unspecified), the AC50 in [1] was 4.49 µM (active). For the same compound, the outcome in assay [2], in assay [3], in assay [4], in assay [5], in assay [6] and in assay [7] was inactive. In addition, the result in assay [8], in assay [9] and in [10] was inactive.

With `COC(=O)c1ccccc1C(=O)OC`, the result in [1], in assay [2], in [3], in [4], in assay [5] and in [6] was inactive. Moreover, the outcome in [7], in [8], in assay [9] and in [10] was inactive.

Consider `CS/C(C)=N/OC(=O)N(C)SN(C)C(=O)O/N=C(\C)SC`, for which the AC50 in assay [1] was 3.73 µM (active); in [3] it was 11.7 µM (active); in assay [5] it was 11 µM (active); in [8], 12 µM (active); in assay [9] it was 11.1 µM (active); in [10], 12.4 µM (active). In addition, the result in assay [2], in assay [4], in assay [6] and in assay [7] was inactive.

Turning to `CCOP(=S)(OCC)SCn1c(=O)oc2cc(Cl)ccc21`, the AC50 in assay [1] was 15.5 µM (active); in assay [2], 14.3 µM (active); in assay [6], 2.15 µM (active); in [7], 15.6 µM (active); in assay [8], 13.8 µM (active); in [9] it was 7.36 µM (active). Also, the outcome in [3], in [4], in assay [5] and in assay [10] was inactive.

On to `COc1nc(NC(C)C)nc(NC(C)C)n1`, for which the outcome in assay [1], in [2], in [3], in [4], in assay [5] and in assay [6] was inactive. In addition, the outcome in [7], in assay [8], in [9] and in assay [10] was inactive.

`OC(c1ccc(Cl)cc1)(c1cncnc1)c1ccccc1Cl` (stereo unspecified): the AC50 is 20 µM (active) in [1], 11.5 µM (active) in assay [6] and 16.6 µM (active) in assay [8]. Further, the outcome in assay [2], in assay [3], in assay [4], in assay [5], in assay [7] and in assay [9] was inactive. For the same compound, in assay [10], the outcome was inactive.

With `C=CCC1=C(C)C(OC(=O)C2C(C=C(C)C)C2(C)C)CC1=O` (stereo unspecified), the AC50 in [1] is 16.5 µM (active) [middle of 4 runs]; in [2], 31.2 µM (active) and 38.4 µM (active) and 29.1 µM (active); in [3] it was 32.4 µM (active) [middle of 4 runs]; in [4], 33.9 µM (active) [middle of 4 runs]; in assay [5], 38.9 µM (active) [middle of 4 runs]; in assay [6] it was 35.6 µM (active) [middle of 4 runs]. The AC50 in assay [7] is 28.7 µM (active) [middle of 4 runs]; in [8], 30.4 µM (active) and 38.4 µM (active) and 38.8 µM (active); in assay [10], 35 µM (active) and 31 µM (active) and 29.2 µM (active). Besides, the outcome in assay [9] and in assay [10] was inactive.
